Measurements: PubChem BioAssay AID463116 (University of Pittsburgh Molecular Library Screening Center, 2010)
The campaign covered roughly 1,000 compounds. About 710 (71%) were called active. Another 7% or so got no clear call; they are omitted.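 How the source made its calls: active means inhibition of receptor movement into the nucleus at or above a set limit in both runs, with normal cell brightness and cell count; inconclusive means limit reached in only one run, brightness and count normal; inactive means the rest.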 The set was probably picked from earlier hits. The list is a sample of the results.

Test: dynein cargo transport inhibitors, GR-EGFP translocation, confirmation, imaging, high-content imaging, GR-EGFP cells (AID 463116);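 on inhibition: dexamethasone at 1 µM final in well for 30 min; nuclear minus cytoplasmic GR-EGFP mean intensity difference in channel 2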
Details: 3617.4 GR-EGFP nuclear translocation imaging, dexamethasone-induced, at 20 µM; inhibition: stronger effect = higher value; z-score: measured here: cell count per field

Row | SMILES | inhibition | z-score
1 | COC(=O)/C=C\C(=O)Nc1cccc([N+](=O)[O-])c1 | 77.7% (active) | -1.06
2 | COc1ccc(C(=O)NCC(=O)N/N=C/c2ccc([N+](=O)[O-])o2)cc1OC | 59.2% (active) | -0.0055
3 | COc1ccc(C(CCN(Cc2ccc(OC)c(OC)c2)C(=O)CCl)c2ccccc2)cc1 (stereo unspecified) | 90.9% (active) | -0.513
4 | O=[N+]([O-])c1cc(S(=O)(=O)CCCN2CCOCC2)ccc1F | 80.5% (active) | 0.409
5 | Cc1cc(-c2n[nH]c(=S)n2/N=C/C(Br)=C/c2ccccc2)n[nH]1 | 80.8% (active) | 0.326
6 | O=C(Nc1ccccc1)c1nnsc1S(=O)(=O)c1ccc(Cl)cc1 | 38.8% (inactive) | -5.42
7 | C[C@@H]1C[C@@H]2O[C@H]2/C=C\C=C\C(=O)Cc2c(Cl)c(O)cc(O)c2C(=O)O1 | 90.1% (active) | -0.431
8 | Clc1cccc(-c2nc3nc4ccccc4nc3n2Cc2ccco2)c1 | 12.8% (inactive) | 0.105
9 | Cc1[nH]c(=O)c(C(=O)/C=C/c2ccccc2)c2c1CCCC2 | 71.9% (active) | 0.213
10 | O=C1C=C(c2ccc(Cl)cc2)C(=O)N1Nc1ccccc1 | 81% (active) | 1.03
11 | C=CS(=O)c1sc(Cl)c(N2CCOCC2)c1[N+](=O)[O-] (stereo unspecified) | 83.2% (active) | -0.577
12 | N#C/C(=C/c1ccc(N2CCCCC2)o1)C(=O)NCCc1c[nH]c2ccccc12 | 96.8% (active) | 0.0808
13 | Cc1cc(C)nc(S/C=C/C(=O)c2ccccc2)n1 | 68.4% (active) | 1.05
14 | CC1=C/C(=N\OS(=O)(=O)c2ccccc2)C=CC1=O | 85.1% (active) | 0.68
15 | CCN1/C(=C/c2ccc3ccc(C)cc3[n+]2CC)Sc2ccccc21 | 99.7% (active) | 0.0317
16 | Cc1cccc(Oc2c([N+](=O)[O-])c(=O)n(C)c3ccccc23)c1 | 65.6% (active) | 0.355
17 | O=C(CCl)N(Cc1cccc([N+](=O)[O-])c1)c1cccc(Cl)c1 | 84.8% (active) | 0.159
18 | CC1CCN(C(=O)c2ccc(S(=O)(=O)Cc3cc(F)ccc3F)c([N+](=O)[O-])c2)CC1 | 37.2% (inactive) | 0.248
19 | COc1ccc(-c2csc3nc(-c4ccccc4F)oc(=O)c23)cc1OC | 76.8% (active) | 0.201

Row | SMILES | inhibition | z-score
20 | COc1ccc(-c2cc(C(F)(F)F)nc(S(C)(=O)=O)n2)cc1OC | 51.4% (active) | 0.253
21 | Cc1cccc2cc3c(N)c(C(=O)N4CCCc5ccccc54)sc3nc12 | 97.1% (active) | -0.357
22 | Cc1cc(C(=O)NCCc2ccc(Cl)cc2)n(-c2ccccc2)n1 | 16.2% (inactive) | 0.17
23 | Cc1cc(C)c2c3c(sc2n1)C(c1ccccc1)C(C#N)=C(N)O3 (stereo unspecified) | 23.6% (inactive) | 0.166
24 | CC(C)(C)C1C/C(=C/c2ccco2)C(=O)/C(=C/c2ccco2)C1 (stereo unspecified) | 184% (inactive) | 0.226
25 | Nc1c(C(=O)c2cccs2)sc2nsc(SCCN3CCCCC3)c12 | 91.8% (active) | 0.159
26 | Cn1c(=O)c([N+](=O)[O-])c(Oc2ccccc2)c2ccccc21 | 77.8% (active) | 0.222
27 | CCN(CC)c1ccc2oc(=O)c(C)nc2c1 | 82.6% (active) | 0.353
28 | Nc1ccccc1SC(C[N+](=O)[O-])c1ccccc1 (stereo unspecified) | 71.2% (active) | -0.448
29 | CCC1=C/C(=C\c2ccc3c(c2)OCO3)C(=O)S1 | 30.5% (inactive) | 0.474
30 | O=C(CCl)Nc1cccc(CP(=O)(c2ccccc2)c2ccccc2)c1 | 63.6% (active) | 0.239
31 | COc1ccc(NC(=O)/C(Cl)=C(/Cl)S(=O)Cc2ccc(C)cc2)cn1 (stereo unspecified) | 76.8% (active) | 0.179
32 | COc1cc2c(cc1O)C(SC)=NC(C)(C)C2 | 79.1% (active) | 0.013
33 | O=C(/C=C/Sc1ncn[nH]1)c1ccc(Cl)cc1 | 69.1% (active) | 0.228
34 | CCOC(=O)C(=Cc1ccccc1OC)C(=O)OCC | 82.2% (active) | 0.778
35 | CC1(C)CCSC(/C=C/c2ccccc2)=N1 | 90.7% (active) | -0.988
36 | Oc1c(C=Nc2cccc3nsnc23)ccc2ccccc12 | 23.9% (inactive) | 0.36
37 | O=S1(=O)CCC(NC(=S)SCc2ccccc2Br)C1 (stereo unspecified) | 67.1% (active) | -0.249
38 | O=C1/C(=C\c2cccnc2)CN(Cc2ccccc2)C/C1=C\c1cccnc1 | 81.1% (active) | 0.0646
